Here are results for seven compounds from PubChem BioAssay (EPA / NIEHS).

A short description of assay [1]: ATG_E_Box_CIS: Attagene CIS-FACTORIAL HepG2 Assay for human Enhancer Box (E-box) (AID 2282936). To be noted: HepG2 E-box cis-reporter transcription, actives raise or lower the signal. The procedure, abridged:
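DMSO served as negative control and baseline for bidirectional fitting. Human hepatoma HepG2 cells, transiently transfected with cis-reporter constructs, were dosed 24 h; reporter mRNA read by RT-PCR and capillary electrophoresis.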

A short description of assay [2]: ATG_M_61_CIS: Attagene CIS-FACTORIAL HepG2 Assay for M61 Transcription Factor (Internal Marker) (AID 2282937). To be noted: HepG2 Attagene CIS-FACTORIAL M61 internal marker reporter; actives raise or lower the signal. The procedure, abridged:
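HepG2 cells transiently transfected with cis-element-driven multiple reporter transcription units, dosed for 24 h. Reporter mRNA measured by RT-PCR, 6-FAM primer-extension labelling, HpaI digestion and capillary electrophoresis; bidirectional fit versus DMSO baseline.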

Assay [3] can be described thus: ATG_EGR_CIS: Attagene CIS-FACTORIAL HepG2 Assay for human Early Growth Response 1 (EGR1) (AID 2282938). To be noted: HepG2 Attagene CIS-FACTORIAL EGR reporter mRNA; actives raise or lower the signal. The procedure, abridged: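 HepG2 cells transiently transfected with cis-promoter-driven multiplexed reporter transcription units; reporter mRNA measured 24 h after compound dosing by RT-PCR, 6-FAM primer extension, HpaI digestion and capillary electrophoresis. Bidirectional fit versus DMSO baseline.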

Assay [4] is described as follows: ATG_M_19_CIS: Attagene CIS-FACTORIAL HepG2 Assay for M19 Transcription Factor (Internal Marker) (AID 2282939). To be noted: HepG2 Attagene CIS-FACTORIAL M19 internal marker reporter; actives raise or lower the signal. The procedure, abridged:
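Chemical-treated HepG2 (24 h) with MRTU constructs; reporter transcripts detected by fluorescent RT-PCR fragment analysis on capillary electrophoresis. Internal background marker, DMSO as baseline.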

Assay [5] is described as follows: ATG_ERE_CIS: Attagene CIS-FACTORIAL HepG2 Assay for Estrogen Response Element (ERE) (AID 2282940). To be noted: HepG2 ERE cis-reporter, Attagene RNA transcript; actives raise or lower the signal. The procedure, abridged:
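Human liver cells (HepG2) bearing transiently transfected, promoter-regulated reporter units were exposed 24 h. Reporter mRNA induction was detected by capillary electrophoresis of labelled RT-PCR products and fitted bidirectionally to DMSO.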

Assay [6] in a line: ATG_Ets_CIS: Attagene CIS-FACTORIAL HepG2 Assay for human Erythroblast Transformation Specific (ETS) (AID 2282941). To be noted: HepG2 ETS cis-reporter transcription, actives raise or lower the signal. The procedure, abridged:
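Steps: transfect HepG2 with multiple reporter units; treat compound 24 h; isolate RNA, DNase-treat, reverse-transcribe; PCR-amplify, label with 6-FAM, digest with HpaI; separate by capillary electrophoresis. Activity fitted both directions versus DMSO.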

The target of assay [7] is Hepatocyte nuclear factor 3-beta (Homo sapiens) (UniProt Q9Y261). In words: ATG_FoxA2_CIS: Attagene CIS-FACTORIAL HepG2 Assay for human Forkhead box A2 (FOXA2) (AID 2282942). To be noted: HepG2 cis-reporter transcription factor activity, 24 h; actives raise or lower the signal. The essentials:
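HepG2 cells transiently transfected with multiple cis-regulated reporter transcription units, dosed for 24 h. Reporter mRNA measured by RT-PCR, 6-FAM labelling, HpaI digestion and capillary electrophoresis; bidirectional fitting against DMSO baseline.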

The nature of assay [8]: ATG_FoxO_CIS: Attagene CIS-FACTORIAL HepG2 Assay for human Forkhead box O (FoxO) (AID 2282943). To be noted: HepG2 Attagene cis-reporter, FoxO element, mRNA; actives raise or lower the signal. The essentials: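 HepG2, transient MRTU transfection (cis element, endogenous TFs). Dose 24 h. TriZol RNA → oligo(dT) RT → PCR → 6-FAM primer extension → HpaI cut → CE. Gain/loss vs DMSO.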

The nature of assay [9]: ATG_GATA_CIS: Attagene CIS-FACTORIAL HepG2 Assay for human GATA Binding Protein (AID 2282944). To be noted: HepG2 GATA cis-element reporter, Attagene multiplex mRNA; actives raise or lower the signal. The procedure, abridged:
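Transfected cis-reporter HepG2 cells were treated with chemicals for 24 hours. Total RNA was then converted to cDNA, amplified with reporter-specific primers and analysed by fluorescent capillary electrophoresis, using DMSO-treated wells as baseline.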

A short description of assay [10]: ATG_GLI_CIS: Attagene CIS-FACTORIAL HepG2 Assay for human Zinc Finger Protein GLI1 (AID 2282945). To be noted: HepG2, Attagene cis-factorial reporter mRNA, GLI element; actives raise or lower the signal. The essentials:
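Bidirectional curve fits relative to DMSO, using reporter mRNA levels from RT-PCR plus capillary electrophoresis. Cells were HepG2 transiently carrying cis-regulated reporter constructs, harvested 24 h after dosing.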

The target of assay [11] is Bile acid receptor (Homo sapiens) (UniProt Q96RI1). In words: ATG_IR1_CIS: Attagene CIS-FACTORIAL HepG2 Assay for human Nuclear Receptor Subfamily 1 Group H Member 4 (NR1H4), IR1 submotif (AID 2282946). To be noted: IR1 reporter transcription, actives raise or lower the signal. The procedure, abridged:
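Cells (human HepG2) carry transiently transfected cis-promoter reporter transcription units. Compounds are incubated 24 h, total RNA is reverse-transcribed and amplified, and labelled fragments are resolved by capillary electrophoresis. Curves use DMSO as baseline.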

The nature of assay [12]: ATG_GRE_CIS: Attagene CIS-FACTORIAL HepG2 Assay for human Glucocorticoid Response Elements (GRE) (AID 2282947). To be noted: HepG2 GRE cis-reporter, Attagene multiplex mRNA; actives raise or lower the signal. The essentials: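 Assay uses human hepatoma HepG2 cells transfected with cis-promoter reporter units, exposed 24 h. mRNA from reporters detected by RT-PCR plus capillary electrophoresis; DMSO serves as negative control and baseline.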

Assay [13] is described as follows: ATG_ISRE_CIS: Attagene CIS-FACTORIAL HepG2 Assay for human Interferon Regulatory Factor 1 (IRF1) binding to an Interferon-Stimulated Response Element (ISRE) (AID 2282948). To be noted: HepG2 ISRE cis-reporter (Attagene), mRNA transcription readout; actives raise or lower the signal. The essentials: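 Transfected HepG2 (multiple reporter transcription units, cis elements) dosed 24 h. RNA → oligo(dT) RT → PCR → 6-FAM primer extension → HpaI → CE. DMSO = negative control/baseline.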

A short description of assay [14]: ATG_M_06_CIS: Attagene CIS-FACTORIAL HepG2 Assay for M06 Transcription Factor (Internal Marker) (AID 2282950). To be noted: HepG2 Attagene CIS-FACTORIAL M06 internal marker reporter; actives raise or lower the signal. The procedure, abridged: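 Cells (HepG2, transiently carrying cis-driven reporter units) receive chemical for 24 h before RNA isolation. Reporter cDNA is PCR-amplified, FAM-labelled by primer extension, HpaI-digested and sized on a capillary analyser.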

For assay [15], the target named is Hypoxia-inducible factor 1-alpha (Homo sapiens) (UniProt Q16665). In words: ATG_HIF1a_CIS: Attagene CIS-FACTORIAL HepG2 Assay for human Hypoxia Inducible Factor 1 (HIF1A) (AID 2282951). To be noted: HepG2 Attagene cis-factorial HIF1a reporter transcription; actives raise or lower the signal. The procedure, abridged:
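HepG2 cells transiently transfected with multiplexed cis-promoter reporter units; reporter mRNA read 24 h after dosing by RT-PCR, 6-FAM primer-extension labelling, HpaI digestion and capillary electrophoresis. Bidirectional fit versus DMSO baseline.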

Assay [16] has as its target Hepatocyte nuclear factor 6 (Homo sapiens) (UniProt Q9UBC0). Briefly: ATG_HNF6_CIS: Attagene CIS-FACTORIAL HepG2 Assay for human Hepatocyte Nuclear Factor 6 (HNF6) (AID 2282952). To be noted: HepG2 Attagene cis-factorial HNF6 reporter transcription; actives raise or lower the signal. The essentials: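 Cells are HepG2 carrying transiently transfected cis-promoter reporter units. Treatment lasts 24 h, after which reporter transcripts are reverse-transcribed, amplified, FAM-labelled and sized by capillary electrophoresis. DMSO serves as baseline.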

The target of assay [17] is Heat shock factor protein 1 (Homo sapiens) (UniProt Q00613). Briefly: ATG_HSE_CIS: Attagene CIS-FACTORIAL HepG2 Assay for human Heat Shock Transcription Factor 1 (HSE) (AID 2282953). To be noted: HepG2 HSE cis-reporter, Attagene RNA transcription; actives raise or lower the signal. The procedure, abridged: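 Liver-derived HepG2 cells carry transiently introduced multiple reporter units governed by cis promoters. Reporter RNA measured 24 h post-dose through reverse transcription, PCR amplification, fluorescent labelling and capillary electrophoresis, normalised to DMSO.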

The nature of assay [18]: ATG_MRE_CIS: Attagene CIS-FACTORIAL HepG2 Assay for human Metal Responsive Element (MRE) (AID 2282954). To be noted: HepG2 MRE cis-reporter transcription, Attagene multiplex; actives raise or lower the signal. The essentials: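 After a 24 h chemical exposure, transiently transfected HepG2 cells yield RNA whose reporter sequences are amplified, FAM-labelled and sized by capillary electrophoresis. Curves are fitted bidirectionally relative to DMSO.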

A short description of assay [19]: ATG_M_32_CIS: Attagene CIS-FACTORIAL HepG2 Assay for M32 Transcription Factor (Internal Marker) (AID 2282949).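 Also: background control marker of the multiplexed CIS panel rather than a real target.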 To be noted: HepG2 Attagene cis-factorial M32 reporter, mRNA; actives raise or lower the signal. The procedure, abridged:
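Internal background marker read-out: RT-PCR/capillary electrophoresis fluorescence of reporter transcripts from transiently transfected HepG2 cells after 24 h chemical exposure. Activity fitted bidirectionally relative to DMSO negative control.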

Assay [20] in a line: ATG_PBREM_CIS: Attagene CIS-FACTORIAL HepG2 Assay for human Phenobarbital-responsive Enhancer Module (PBREM) (AID 2282955). To be noted: HepG2 PBREM cis-reporter, Attagene multiplexed transcription; actives raise or lower the signal. The procedure, abridged: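 HepG2 cells transiently transfected with multiple cis-regulated reporter transcription units; endogenous factor activity at the PBREM element measured as reporter mRNA 24 h after dosing, via RT-PCR and capillary electrophoresis of fluorescent fragments; bidirectional fitting versus DMSO.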

The source made the active and inactive calls. The calls were made as follows: active = hit-call score of the fitted dose curve at least 0.9, where 1 is the maximum; inactive = score below 0.9.

The term AC50 denotes the concentration at which the activity in the assay is half-maximal.

Bile acid receptor (Homo sapiens), sequence (Q96RI1 whole entry, looked up, the tested form may be a part): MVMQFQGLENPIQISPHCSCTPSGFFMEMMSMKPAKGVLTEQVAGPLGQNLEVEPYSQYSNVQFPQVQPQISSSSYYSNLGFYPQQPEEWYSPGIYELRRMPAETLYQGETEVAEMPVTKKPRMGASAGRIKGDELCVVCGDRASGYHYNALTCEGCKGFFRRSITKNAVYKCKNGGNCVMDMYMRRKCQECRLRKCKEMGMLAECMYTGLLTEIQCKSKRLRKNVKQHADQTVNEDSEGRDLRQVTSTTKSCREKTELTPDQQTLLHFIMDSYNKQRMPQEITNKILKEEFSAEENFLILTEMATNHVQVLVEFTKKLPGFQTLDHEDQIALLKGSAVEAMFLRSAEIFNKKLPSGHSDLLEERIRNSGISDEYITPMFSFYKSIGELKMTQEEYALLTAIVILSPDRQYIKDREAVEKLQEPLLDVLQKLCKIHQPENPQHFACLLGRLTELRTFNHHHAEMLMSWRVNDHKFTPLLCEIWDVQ
Hepatocyte nuclear factor 6 (Homo sapiens), sequence (Q9UBC0 whole entry, looked up): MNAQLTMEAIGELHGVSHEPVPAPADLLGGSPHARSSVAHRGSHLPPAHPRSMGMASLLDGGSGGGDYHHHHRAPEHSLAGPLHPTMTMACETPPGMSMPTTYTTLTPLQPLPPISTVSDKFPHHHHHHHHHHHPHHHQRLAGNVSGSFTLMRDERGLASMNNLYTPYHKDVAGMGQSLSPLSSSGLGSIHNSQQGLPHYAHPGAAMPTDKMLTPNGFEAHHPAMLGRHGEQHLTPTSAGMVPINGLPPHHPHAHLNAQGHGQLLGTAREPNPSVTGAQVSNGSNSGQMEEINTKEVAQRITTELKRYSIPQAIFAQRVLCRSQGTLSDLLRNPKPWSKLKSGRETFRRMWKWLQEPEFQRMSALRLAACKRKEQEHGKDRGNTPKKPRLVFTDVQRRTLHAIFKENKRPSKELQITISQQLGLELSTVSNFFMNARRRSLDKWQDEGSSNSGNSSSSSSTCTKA
Hepatocyte nuclear factor 3-beta (Homo sapiens), sequence (Q9Y261 whole entry, looked up): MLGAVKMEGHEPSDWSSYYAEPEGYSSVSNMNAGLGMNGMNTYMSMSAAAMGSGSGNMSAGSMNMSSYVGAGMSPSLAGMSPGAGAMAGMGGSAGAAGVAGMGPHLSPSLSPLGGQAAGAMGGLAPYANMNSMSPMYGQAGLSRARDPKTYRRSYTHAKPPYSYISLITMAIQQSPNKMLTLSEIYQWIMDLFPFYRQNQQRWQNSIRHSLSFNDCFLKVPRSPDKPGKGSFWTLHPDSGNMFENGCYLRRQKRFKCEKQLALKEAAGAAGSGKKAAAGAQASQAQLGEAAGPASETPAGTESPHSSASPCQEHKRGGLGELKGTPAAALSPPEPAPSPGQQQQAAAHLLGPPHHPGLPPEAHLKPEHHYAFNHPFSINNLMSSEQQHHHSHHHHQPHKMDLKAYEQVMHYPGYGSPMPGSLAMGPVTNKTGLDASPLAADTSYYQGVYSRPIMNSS
Hypoxia-inducible factor 1-alpha (Homo sapiens), sequence (Q16665 whole entry, looked up): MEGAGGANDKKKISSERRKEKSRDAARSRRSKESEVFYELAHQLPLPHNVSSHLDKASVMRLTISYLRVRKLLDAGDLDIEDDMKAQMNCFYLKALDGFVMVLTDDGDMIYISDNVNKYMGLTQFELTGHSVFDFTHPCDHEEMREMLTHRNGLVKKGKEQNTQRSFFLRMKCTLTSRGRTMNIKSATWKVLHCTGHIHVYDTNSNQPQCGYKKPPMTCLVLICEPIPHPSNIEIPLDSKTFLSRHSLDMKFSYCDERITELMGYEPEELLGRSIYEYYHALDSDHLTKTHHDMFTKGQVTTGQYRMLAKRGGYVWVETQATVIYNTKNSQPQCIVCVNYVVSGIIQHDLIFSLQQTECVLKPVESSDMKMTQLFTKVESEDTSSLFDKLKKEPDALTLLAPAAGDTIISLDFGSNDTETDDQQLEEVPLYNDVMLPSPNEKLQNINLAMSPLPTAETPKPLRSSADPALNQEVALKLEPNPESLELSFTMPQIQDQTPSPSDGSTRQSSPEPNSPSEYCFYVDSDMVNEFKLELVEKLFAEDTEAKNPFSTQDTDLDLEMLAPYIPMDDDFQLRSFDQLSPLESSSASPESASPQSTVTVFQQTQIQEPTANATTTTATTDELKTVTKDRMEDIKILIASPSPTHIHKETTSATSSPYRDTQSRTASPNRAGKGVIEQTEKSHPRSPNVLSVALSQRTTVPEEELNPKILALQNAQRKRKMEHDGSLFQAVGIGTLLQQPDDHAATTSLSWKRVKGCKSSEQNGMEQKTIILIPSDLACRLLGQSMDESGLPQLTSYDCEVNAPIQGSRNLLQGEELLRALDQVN
Heat shock factor protein 1 (Homo sapiens), sequence (Q00613 whole entry, looked up): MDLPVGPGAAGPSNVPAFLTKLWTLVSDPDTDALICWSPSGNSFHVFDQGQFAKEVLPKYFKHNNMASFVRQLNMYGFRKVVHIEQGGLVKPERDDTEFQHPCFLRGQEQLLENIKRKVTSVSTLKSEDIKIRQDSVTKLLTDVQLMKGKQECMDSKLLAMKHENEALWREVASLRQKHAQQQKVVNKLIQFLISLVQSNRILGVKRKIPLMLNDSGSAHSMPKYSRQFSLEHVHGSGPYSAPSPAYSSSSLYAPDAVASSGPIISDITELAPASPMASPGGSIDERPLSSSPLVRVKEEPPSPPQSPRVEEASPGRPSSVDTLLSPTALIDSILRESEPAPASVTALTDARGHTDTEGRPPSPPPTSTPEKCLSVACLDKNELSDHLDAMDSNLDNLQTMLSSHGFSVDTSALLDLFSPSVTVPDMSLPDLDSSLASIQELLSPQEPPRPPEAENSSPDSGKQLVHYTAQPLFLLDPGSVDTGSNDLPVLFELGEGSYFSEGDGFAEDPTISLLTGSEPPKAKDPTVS

With `CCCCCCCCCCCCCCCC[N+](C)(C)CC`, the AC50 in [1] is 13.5 µM (active); in [13] it was 9.27 µM (active); in assay [18], 8.94 µM (active). Besides, the outcome in assay [2], in assay [3], in assay [4], in assay [5], in assay [6] and in assay [7] was inactive. Further, the compound was classed as inactive in [8], in assay [9], in assay [10], in [11], in [12] and in [14]. For the same compound, the call in assay [15], in [16] and in assay [17] was inactive.
For the compound `COCC(C)N` (configuration not stated), the outcome in assay [1], in assay [2], in assay [3], in [4], in assay [5] and in [6] was inactive. The result in [7], in assay [8], in [9], in assay [10], in assay [11] and in assay [12] was inactive. For the same compound, the call in assay [13], in assay [19], in assay [14], in [15], in [16] and in [17] was inactive. For the same compound, the outcome in assay [18] and in assay [20] was inactive.
`c1ccc2c(c1)ccc1cc3c(ccc4ccccc43)cc12`: the result in [1], in assay [2], in assay [3], in [4], in [6] and in [8] was inactive. The result in assay [9], in assay [10], in [11], in [12], in [13] and in [19] was inactive. Moreover, the result in assay [14], in assay [16], in assay [17] and in assay [18] was inactive. In addition, the figures for the AC50 in assay [5], in assay [7] and in assay [15] were 180 nM (active), 76.7 nM (active) and 364 nM (active), respectively.
Consider `NC(=O)c1ccccc1O`, for which the outcome in assay [1], in assay [2], in assay [3], in assay [4], in [5] and in assay [6] was inactive. The compound was called inactive in assay [7], in [8], in [9], in assay [10], in [11] and in [12]. Besides, the compound was classed as inactive in assay [19], in assay [14], in [15], in assay [16], in assay [17] and in assay [18].
In the case of `O=S(=O)(O)c1cc(S(=O)(=O)O)c2ccc3c(S(=O)(=O)O)cc(S(=O)(=O)O)c4ccc1c2c43`, the result in [1], in assay [2], in assay [3], in [4], in assay [5] and in assay [6] was inactive. Also, the call in assay [7], in assay [8], in assay [9], in [10], in assay [11] and in assay [12] was inactive. Further, the call in [13], in assay [19], in assay [14], in assay [15], in [16] and in assay [17] was inactive. Moreover, the call in assay [18] was inactive.
As to `CC(=O)c1ccc[nH]1`, the outcome in assay [1], in [2], in assay [3], in assay [4], in assay [5] and in assay [6] was inactive. The compound was classed as inactive in assay [7], in [8], in assay [9], in assay [10], in assay [11] and in [12]. The compound was classed as inactive in assay [13], in [19], in assay [14], in [15], in assay [16] and in assay [17]. Moreover, the compound was classed as inactive in assay [18].
For `C=COCCCC`, the outcome in assay [1], in assay [2], in assay [3], in assay [4], in [5] and in assay [6] was inactive. The result in [7], in [8], in [9], in assay [10], in assay [11] and in assay [12] was inactive. The compound was classed as inactive in assay [13], in assay [19], in assay [14], in assay [15], in [16] and in assay [17]. The outcome in [18] was inactive.
